Assays:
Experiment in all cases: DAPPL (digital affinity profiling via proximity ligation, sequencing); 10 mM Tris-HCl pH 7.5, 50 mM NaCl, 1 mM DTT, 4% glycerol, room temperature, 30 min; GST-TFs on glutathione beads, 16-mer random dsDNA library, 0.1% formaldehyde crosslink after washing; high values mean tight binding
Conditions in all cases: protein: recombinant; tags: N-terminal GST; dsDNA, one strand shown
[1] = target: T1, FLI1 (Homo sapiens, UniProt Q01543 1-452)
T1 sequence: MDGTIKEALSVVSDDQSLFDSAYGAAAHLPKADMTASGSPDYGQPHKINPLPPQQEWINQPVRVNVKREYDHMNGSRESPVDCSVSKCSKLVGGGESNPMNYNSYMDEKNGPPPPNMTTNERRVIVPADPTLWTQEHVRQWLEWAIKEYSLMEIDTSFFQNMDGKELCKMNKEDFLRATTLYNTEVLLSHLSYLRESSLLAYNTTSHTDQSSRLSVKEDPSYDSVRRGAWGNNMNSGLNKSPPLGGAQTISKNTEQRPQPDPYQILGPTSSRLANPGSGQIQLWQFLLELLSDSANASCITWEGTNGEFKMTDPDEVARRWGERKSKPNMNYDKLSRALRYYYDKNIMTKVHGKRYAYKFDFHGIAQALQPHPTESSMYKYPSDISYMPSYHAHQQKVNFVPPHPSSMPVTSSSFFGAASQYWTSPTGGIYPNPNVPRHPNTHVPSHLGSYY
Summary of the method: (§1)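 GST fusions of human transcription factors were expressed in yeast and captured with glutathione beads. Once given DNA barcodes and pooled alongside a tag-only sample, they were incubated for 30 min at room temperature with 200 nmole of a random double-stranded 16-mer DNA library in Tris/NaCl/DTT/glycerol buffer, then washed, crosslinked (0.1% formaldehyde), proximity-ligated, PCR-amplified and sequenced on an Illumina NextSeq500. The binding signal of each hexamer is its read frequency for a factor divided by its frequency for the tag-only sample.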

[2] = target: T2, ELK1 (Homo sapiens, UniProt P19419 1-428)
T2 sequence: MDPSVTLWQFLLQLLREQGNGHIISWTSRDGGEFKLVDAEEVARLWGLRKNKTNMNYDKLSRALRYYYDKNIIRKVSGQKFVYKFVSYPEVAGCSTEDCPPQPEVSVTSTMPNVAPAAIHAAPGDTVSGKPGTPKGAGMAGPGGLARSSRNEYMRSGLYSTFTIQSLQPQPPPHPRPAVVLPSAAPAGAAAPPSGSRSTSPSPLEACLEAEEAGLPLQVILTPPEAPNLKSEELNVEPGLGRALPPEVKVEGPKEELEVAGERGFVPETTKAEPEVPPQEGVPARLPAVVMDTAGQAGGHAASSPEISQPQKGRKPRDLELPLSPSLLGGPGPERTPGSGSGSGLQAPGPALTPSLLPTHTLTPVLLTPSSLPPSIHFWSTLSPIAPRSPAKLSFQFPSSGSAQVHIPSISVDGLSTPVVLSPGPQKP
Summary of the method: as §1

[3] = target: T3, GABPA (Homo sapiens, UniProt Q06546 1-454)
T3 sequence: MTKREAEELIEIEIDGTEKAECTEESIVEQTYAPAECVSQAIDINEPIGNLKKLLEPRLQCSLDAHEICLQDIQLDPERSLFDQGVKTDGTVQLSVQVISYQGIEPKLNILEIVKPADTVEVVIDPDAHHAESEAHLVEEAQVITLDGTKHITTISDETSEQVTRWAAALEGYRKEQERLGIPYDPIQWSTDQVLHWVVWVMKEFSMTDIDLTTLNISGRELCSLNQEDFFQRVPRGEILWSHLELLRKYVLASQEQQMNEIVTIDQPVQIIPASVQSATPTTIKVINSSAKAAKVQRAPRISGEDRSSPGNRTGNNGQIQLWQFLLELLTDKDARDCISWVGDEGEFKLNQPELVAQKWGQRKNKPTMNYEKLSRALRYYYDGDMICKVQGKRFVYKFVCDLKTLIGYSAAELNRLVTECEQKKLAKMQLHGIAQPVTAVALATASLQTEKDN
Summary of the method: as §1

[4] = target: T4, ERG (Homo sapiens, UniProt P11308 1-479)
T4 sequence: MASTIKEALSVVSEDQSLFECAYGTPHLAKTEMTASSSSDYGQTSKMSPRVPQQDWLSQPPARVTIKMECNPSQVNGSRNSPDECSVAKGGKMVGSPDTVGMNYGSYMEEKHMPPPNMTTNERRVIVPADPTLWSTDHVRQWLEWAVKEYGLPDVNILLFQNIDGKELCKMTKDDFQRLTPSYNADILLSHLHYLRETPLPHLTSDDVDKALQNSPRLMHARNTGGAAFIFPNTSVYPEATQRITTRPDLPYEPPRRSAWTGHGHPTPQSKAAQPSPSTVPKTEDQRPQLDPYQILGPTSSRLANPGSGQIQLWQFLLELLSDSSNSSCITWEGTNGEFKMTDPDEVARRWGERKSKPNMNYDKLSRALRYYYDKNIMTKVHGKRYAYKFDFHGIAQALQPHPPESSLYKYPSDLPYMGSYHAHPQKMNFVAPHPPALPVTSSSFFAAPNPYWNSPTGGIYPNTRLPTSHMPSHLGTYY
Summary of the method: as §1

[5] = target: ELF1 (Homo sapiens, UniProt P32519 1-619)
Summary of the method: as §1

[6] = target: T5, EHF (Homo sapiens, UniProt Q9NZC4 1-300)
T5 sequence: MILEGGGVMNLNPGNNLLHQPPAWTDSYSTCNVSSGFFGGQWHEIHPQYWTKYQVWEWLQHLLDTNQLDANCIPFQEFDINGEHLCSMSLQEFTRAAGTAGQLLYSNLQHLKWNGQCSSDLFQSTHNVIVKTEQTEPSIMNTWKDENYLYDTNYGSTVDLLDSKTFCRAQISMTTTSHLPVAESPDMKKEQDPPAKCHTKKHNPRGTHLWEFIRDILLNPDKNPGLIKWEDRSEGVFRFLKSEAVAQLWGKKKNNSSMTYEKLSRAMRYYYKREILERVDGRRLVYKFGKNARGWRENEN
Summary of the method: as §1

[7] = target: SPI1 (Homo sapiens, UniProt P17947 1-270)
Summary of the method: as §1

[8] = target: SPIB (Homo sapiens, UniProt Q01892 1-262)
Summary of the method: as §1

[9] = target: T6, ELK3 (Homo sapiens, UniProt P41970 1-407)
T6 sequence: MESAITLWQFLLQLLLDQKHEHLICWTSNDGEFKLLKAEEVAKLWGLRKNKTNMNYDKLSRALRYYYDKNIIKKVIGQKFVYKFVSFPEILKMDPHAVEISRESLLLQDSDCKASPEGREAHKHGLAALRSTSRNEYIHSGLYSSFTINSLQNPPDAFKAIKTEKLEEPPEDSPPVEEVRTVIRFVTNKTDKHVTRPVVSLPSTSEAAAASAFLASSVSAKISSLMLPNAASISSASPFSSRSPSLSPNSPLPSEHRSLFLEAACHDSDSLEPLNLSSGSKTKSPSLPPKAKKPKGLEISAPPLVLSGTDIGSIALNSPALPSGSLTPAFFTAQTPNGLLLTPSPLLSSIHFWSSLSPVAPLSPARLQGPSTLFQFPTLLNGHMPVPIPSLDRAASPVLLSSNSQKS
Summary of the method: as §1

[10] = target: T7, FEV (Homo sapiens, UniProt Q99581 1-238)
T7 sequence: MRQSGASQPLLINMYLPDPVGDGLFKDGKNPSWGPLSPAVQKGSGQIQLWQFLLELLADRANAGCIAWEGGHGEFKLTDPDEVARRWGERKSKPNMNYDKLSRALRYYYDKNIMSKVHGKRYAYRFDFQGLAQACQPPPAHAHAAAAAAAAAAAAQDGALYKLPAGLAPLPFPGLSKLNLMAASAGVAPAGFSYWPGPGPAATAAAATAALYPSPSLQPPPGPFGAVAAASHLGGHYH
Summary of the method: as §1

[11] = target: ETV5 (Homo sapiens, UniProt P41161 1-510)
Summary of the method: as §1

[12] = target: ELF4 (Homo sapiens, UniProt Q99607 1-663)
Summary of the method: as §1

[13] = target: ETV1 (Homo sapiens, UniProt P50549 1-477)
Summary of the method: as §1

[14] = target: T8, ERF (Homo sapiens, UniProt P50548 1-548)
T8 sequence: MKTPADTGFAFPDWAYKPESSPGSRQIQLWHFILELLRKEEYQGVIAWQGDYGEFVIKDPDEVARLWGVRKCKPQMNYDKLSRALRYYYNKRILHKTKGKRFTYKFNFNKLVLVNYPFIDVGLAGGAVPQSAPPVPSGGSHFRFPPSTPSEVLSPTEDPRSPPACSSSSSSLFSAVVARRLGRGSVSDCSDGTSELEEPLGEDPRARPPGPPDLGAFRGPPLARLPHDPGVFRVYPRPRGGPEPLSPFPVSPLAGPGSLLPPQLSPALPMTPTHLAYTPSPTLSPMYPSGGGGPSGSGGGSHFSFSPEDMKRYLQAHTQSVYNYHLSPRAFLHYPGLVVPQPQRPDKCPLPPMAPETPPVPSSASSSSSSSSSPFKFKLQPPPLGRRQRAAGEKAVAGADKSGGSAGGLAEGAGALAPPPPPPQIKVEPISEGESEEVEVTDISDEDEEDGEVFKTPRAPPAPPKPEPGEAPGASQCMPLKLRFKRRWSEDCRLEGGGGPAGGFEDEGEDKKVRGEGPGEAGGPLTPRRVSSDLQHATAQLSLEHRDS
Summary of the method: as §1

[15] = target: T9, ETV3L (Homo sapiens, UniProt Q6ZN32 1-361)
T9 sequence: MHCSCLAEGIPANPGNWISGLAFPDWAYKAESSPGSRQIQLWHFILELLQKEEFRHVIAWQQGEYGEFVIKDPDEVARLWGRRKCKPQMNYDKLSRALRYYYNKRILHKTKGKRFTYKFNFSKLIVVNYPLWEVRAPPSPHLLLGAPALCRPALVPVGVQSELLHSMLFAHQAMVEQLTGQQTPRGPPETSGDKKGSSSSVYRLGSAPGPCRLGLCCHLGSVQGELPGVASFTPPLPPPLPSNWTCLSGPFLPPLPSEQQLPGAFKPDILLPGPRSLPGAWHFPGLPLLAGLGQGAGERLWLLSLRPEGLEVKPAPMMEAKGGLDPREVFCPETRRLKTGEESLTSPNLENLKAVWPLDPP
Summary of the method: as §1

[16] = target: T10, ETS2 (Homo sapiens, UniProt P15036 1-469)
T10 sequence: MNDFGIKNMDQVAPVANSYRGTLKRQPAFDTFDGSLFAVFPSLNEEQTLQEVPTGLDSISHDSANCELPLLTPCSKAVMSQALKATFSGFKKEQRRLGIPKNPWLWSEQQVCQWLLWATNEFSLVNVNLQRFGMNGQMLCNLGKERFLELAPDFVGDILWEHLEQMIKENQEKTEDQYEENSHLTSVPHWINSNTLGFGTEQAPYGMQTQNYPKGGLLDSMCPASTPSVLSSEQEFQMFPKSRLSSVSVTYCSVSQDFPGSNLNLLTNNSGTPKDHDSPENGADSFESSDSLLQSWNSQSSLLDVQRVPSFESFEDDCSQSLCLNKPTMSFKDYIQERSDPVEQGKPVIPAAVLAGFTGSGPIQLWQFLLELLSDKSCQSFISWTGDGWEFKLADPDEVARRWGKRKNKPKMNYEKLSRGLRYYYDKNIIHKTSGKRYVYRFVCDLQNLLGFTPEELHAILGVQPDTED
Summary of the method: as §1

[17] = target: T11, ELF5 (Homo sapiens, UniProt Q9UKW6-2 1-255)
T11 sequence: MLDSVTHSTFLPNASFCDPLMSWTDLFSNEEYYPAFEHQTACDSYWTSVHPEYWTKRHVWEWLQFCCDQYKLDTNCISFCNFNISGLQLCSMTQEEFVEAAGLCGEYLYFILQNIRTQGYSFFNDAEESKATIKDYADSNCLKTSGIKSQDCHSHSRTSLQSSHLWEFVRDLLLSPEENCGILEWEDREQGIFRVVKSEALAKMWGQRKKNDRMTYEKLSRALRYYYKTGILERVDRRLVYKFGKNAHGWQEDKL
Summary of the method: as §1

[18] = target: T12, ETV3 (Homo sapiens, UniProt P41162-2 1-143)
T12 sequence: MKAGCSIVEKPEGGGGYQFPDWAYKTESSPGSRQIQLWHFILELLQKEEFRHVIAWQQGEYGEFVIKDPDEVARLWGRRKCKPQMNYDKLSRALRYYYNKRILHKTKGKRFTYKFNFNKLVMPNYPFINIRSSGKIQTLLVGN
Summary of the method: as §1

[19] = target: ETV6 (Homo sapiens, UniProt P41212 1-452)
Summary of the method: as §1

Chain of ETV1 (P50549 whole entry): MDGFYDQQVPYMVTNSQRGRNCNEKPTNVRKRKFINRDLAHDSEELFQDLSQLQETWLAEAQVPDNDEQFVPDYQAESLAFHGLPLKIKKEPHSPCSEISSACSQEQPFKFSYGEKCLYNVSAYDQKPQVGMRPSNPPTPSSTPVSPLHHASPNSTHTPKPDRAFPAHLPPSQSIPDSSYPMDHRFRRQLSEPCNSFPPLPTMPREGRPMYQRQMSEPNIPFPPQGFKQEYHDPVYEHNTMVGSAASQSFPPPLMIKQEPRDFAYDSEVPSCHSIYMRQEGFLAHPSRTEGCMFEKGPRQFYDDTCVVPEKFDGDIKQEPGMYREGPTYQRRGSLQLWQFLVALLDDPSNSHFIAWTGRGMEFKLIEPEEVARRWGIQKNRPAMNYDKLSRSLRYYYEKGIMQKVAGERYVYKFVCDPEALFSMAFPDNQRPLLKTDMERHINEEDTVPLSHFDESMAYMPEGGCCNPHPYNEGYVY
Chain of ETV6 (P41212 whole entry): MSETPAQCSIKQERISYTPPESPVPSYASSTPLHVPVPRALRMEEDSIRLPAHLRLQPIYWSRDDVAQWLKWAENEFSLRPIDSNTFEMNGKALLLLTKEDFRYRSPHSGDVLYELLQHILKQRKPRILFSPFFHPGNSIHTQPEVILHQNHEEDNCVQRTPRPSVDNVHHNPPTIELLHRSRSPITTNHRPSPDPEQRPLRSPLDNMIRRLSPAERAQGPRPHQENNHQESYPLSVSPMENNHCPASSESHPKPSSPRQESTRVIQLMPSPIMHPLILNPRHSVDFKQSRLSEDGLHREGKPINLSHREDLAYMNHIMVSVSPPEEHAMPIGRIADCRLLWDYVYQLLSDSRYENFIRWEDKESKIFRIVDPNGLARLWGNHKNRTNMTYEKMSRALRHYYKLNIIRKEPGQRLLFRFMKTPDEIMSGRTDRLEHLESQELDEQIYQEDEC
Chain of SPIB (Q01892 whole entry): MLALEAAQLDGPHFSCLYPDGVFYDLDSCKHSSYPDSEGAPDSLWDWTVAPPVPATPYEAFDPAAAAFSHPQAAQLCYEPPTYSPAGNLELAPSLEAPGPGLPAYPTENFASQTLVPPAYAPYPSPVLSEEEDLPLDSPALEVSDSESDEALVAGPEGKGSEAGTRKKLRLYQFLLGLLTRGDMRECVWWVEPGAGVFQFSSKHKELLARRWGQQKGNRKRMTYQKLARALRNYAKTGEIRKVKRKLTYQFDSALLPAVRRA
Chain of ELF1 (P32519 whole entry): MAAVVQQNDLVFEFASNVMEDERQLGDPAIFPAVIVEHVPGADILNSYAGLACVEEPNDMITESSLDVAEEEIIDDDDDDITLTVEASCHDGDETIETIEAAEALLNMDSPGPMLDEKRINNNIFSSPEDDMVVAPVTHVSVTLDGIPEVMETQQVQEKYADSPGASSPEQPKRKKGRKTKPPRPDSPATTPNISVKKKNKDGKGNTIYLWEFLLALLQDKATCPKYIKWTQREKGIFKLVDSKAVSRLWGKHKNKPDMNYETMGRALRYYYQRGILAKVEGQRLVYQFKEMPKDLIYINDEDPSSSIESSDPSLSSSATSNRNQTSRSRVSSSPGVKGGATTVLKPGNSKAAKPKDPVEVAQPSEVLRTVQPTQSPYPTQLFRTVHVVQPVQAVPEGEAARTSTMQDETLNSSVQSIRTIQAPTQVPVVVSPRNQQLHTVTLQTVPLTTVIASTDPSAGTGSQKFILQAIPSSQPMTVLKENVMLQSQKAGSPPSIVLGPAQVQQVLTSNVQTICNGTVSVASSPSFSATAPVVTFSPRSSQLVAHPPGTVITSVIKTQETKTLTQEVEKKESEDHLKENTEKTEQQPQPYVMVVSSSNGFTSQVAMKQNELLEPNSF
Chain of ELF4 (Q99607 whole entry): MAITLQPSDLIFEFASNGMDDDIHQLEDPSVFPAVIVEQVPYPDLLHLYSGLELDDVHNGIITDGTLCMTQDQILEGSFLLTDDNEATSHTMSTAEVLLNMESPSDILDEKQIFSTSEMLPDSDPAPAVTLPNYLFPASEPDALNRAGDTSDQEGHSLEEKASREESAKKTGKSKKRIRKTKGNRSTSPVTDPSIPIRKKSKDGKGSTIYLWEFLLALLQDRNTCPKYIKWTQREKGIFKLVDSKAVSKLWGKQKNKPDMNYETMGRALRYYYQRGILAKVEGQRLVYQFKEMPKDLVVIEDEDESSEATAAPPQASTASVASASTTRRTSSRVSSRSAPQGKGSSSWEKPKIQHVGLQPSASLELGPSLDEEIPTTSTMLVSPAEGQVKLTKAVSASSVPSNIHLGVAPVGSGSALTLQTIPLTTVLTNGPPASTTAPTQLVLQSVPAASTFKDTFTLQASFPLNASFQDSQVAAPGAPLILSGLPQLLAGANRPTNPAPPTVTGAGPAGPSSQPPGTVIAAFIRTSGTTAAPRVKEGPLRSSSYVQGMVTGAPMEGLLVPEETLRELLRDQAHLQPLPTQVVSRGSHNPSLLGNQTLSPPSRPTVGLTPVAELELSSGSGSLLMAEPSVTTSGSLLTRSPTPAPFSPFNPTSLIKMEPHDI
Chain of ETV5 (P41161 whole entry): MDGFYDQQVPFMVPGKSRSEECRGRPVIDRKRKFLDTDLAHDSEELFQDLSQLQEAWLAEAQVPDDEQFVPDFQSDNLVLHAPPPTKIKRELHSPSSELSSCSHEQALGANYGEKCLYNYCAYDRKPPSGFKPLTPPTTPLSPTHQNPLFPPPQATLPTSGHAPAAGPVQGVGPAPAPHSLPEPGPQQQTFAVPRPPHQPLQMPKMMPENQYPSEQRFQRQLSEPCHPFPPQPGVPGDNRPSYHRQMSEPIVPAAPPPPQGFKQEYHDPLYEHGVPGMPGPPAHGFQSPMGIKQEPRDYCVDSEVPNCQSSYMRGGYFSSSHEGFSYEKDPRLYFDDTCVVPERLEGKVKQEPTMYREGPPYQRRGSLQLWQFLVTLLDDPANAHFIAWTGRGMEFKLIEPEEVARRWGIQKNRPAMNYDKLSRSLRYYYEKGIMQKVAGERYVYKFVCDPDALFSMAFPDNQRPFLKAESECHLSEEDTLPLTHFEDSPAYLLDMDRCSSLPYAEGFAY

**Q.** Which binding signal [1] does the source give for TACCCC here?
**A.** 1.14 fold enrichment (6-mer frequency, TF over GST control)

**Q.** What about the binding signal [2] of the same sequence?
**A.** 1.11 fold enrichment (6-mer frequency, TF over GST control)

**Q.** What about the binding signal [3] of the same sequence?
**A.** 1.16 fold enrichment (6-mer frequency, TF over GST control)

**Q.** And the binding signal [4]?
**A.** 1.07 fold enrichment (6-mer frequency, TF over GST control)

**Q.** And the binding signal [5]?
**A.** 1.14 fold enrichment (6-mer frequency, TF over GST control)

**Q.** What about the binding signal [6] of the same sequence?
**A.** 1.12 fold enrichment (6-mer frequency, TF over GST control)

**Q.** What about the binding signal [7] of the same sequence?
**A.** 1.11 fold enrichment (6-mer frequency, TF over GST control)

**Q.** And the binding signal [8]?
**A.** 1.09 fold enrichment (6-mer frequency, TF over GST control)

**Q.** What about the binding signal [9] of the same sequence?
**A.** 1.11 fold enrichment (6-mer frequency, TF over GST control)

**Q.** What about the binding signal [10] of the same sequence?
**A.** 1.07 fold enrichment (6-mer frequency, TF over GST control)

**Q.** And the binding signal [11]?
**A.** 1.07 fold enrichment (6-mer frequency, TF over GST control)

**Q.** What about the binding signal [12] of the same sequence?
**A.** 1.15 fold enrichment (6-mer frequency, TF over GST control)

**Q.** What about the binding signal [13] of the same sequence?
**A.** 1.06 fold enrichment (6-mer frequency, TF over GST control)

**Q.** What about the binding signal [14] of the same sequence?
**A.** 1.02 fold enrichment (6-mer frequency, TF over GST control)

**Q.** What about the binding signal [15] of the same sequence?
**A.** 1.1 fold enrichment (6-mer frequency, TF over GST control)

**Q.** And the binding signal [16]?
**A.** 1.21 fold enrichment (6-mer frequency, TF over GST control)

**Q.** And the binding signal [17]?
**A.** 1.12 fold enrichment (6-mer frequency, TF over GST control)

**Q.** And the binding signal [18]?
**A.** 1.09 fold enrichment (6-mer frequency, TF over GST control)

**Q.** And the binding signal [19]?
**A.** 1.04 fold enrichment (6-mer frequency, TF over GST control)

From paper PMC7862700, “An all-to-all approach to the identification of sequence-specific readers for epigenetic DNA modifications on cytosine”
